B1: d3r1_design_ppi_981_dldesign_0_cycle1_af2pred (protein)
chain: MEEFAKEMEKWSEEAAKKYEEAKELAKKDPKEGVKVLEEAIKELEEKAKEYEKKGPYGKNIAKALNWLAKKFKELKKKIEAS
B2: d3r1_design_ppi_859_dldesign_0_cycle1_af2pred (protein)
chain: ESELLKQVAEAVQQAVKAALKDPEEAKKVVEKALELDAEKAIEVAKSLAEAYKIAGNEEKAAAAKKVAELLEKLSKERK
B3: d4r1_design_ppi_104_dldesign_0_cycle1_af2pred (protein)
chain: MSIEERLEELEKRLYEEIKKKAEEYLEELEKESEKLAKLDPSLAEEAKKKYEEAKELYKDPETVYLSKSHAEENLEEVKKKIKELES
B4: d3r1_design_ppi_897_dldesign_0_cycle1_af2pred (protein)
chain: MEALKAVEEKMKEAIEYAKKAGDEELAKEAEKRRKALLAGAERAVEVAKKNPVAGASLAQAVIKSAELASEYFKELVEKKK
B5: d3r1_design_ppi_688_dldesign_0_cycle1_af2pred (protein)
chain: AVENAKKAAEQATKALKAYATEEEKEEAEKKGKEFKKLAEEAKADPSKAEEVLNKLLKEAKEYDKKLEEKEKKEKEE
B6: d3r1_design_ppi_729_dldesign_0_cycle0_af2pred (protein)
chain: DEEKKAKEAAEEAIKAKEKLGTGKEVKKTADEAFAAAKKATPEQAKALYKKLLEWFKEEKAKAEAEIAAA
B7: d3r1_design_ppi_994_dldesign_0_cycle0_af2pred (protein)
chain: MEELEKVAKKILKEAKKRAEEAAKKGAESENGEEVFTKGLQETLEKASEEAEKAGLPDELAVKVLKEIVKYGNEVKKAALAARA
B8: d3r1_design_ppi_897_dldesign_0_cycle0_af2pred (protein)
chain: MEAKEKVKKLTEEAIKYAEEAGDKETAEEAKKGGEALLAGAKEAEELAKKNPVAGASLQEAVIKSAELFAKSIKEEVEKKK
B9: d3r1_design_ppi_891_dldesign_0_cycle1_af2pred (protein)
chain: AEEALKEEMVKKAKEVAEKAAKAGYPEEAKQAAKAGAAFAPEKGEEIKKYAEEEIKKAEKEKEEKKKKEKEKKE
B10: d3r1_design_ppi_734_dldesign_0_cycle0_af2pred (protein)
chain: SSEEELKLLTGKNALEILPEILKEAEKLLKEAKKTGDKEKLKEAIKQAENAIAAAKAAAIVDPKKAEEYKKKAEKLKKEAEKLL
B11: d4r1_design_ppi_144_dldesign_0_cycle0_af2pred (protein)
chain: DEETKKAVEEAKKAAKEAEEIAKKYPELKPLAEQAKKAAKYAEKYAKENPIAAKNAMKATKAIAEEMKKLA
B12: d4r1_design_ppi_104_dldesign_0_cycle0_af2pred (protein)
chain: MSIEERLEELEKRLTEETKKEAEENLKRLEEVAKELAELDPELAPEAKKALEEAKKLFEDPEKIFEAAALARESLEEFEKRLKELKE
B13: d3r1_design_ppi_728_dldesign_0_cycle1_af2pred (protein)
chain: DIRENIKKLAKELKKEAEKLSEYDPELAKKAIEYAKKAEAAKTAEEAAKYATKAAEYVEKAEELAKKKKEELEK
B14: d4r1_design_ppi_77_dldesign_0_cycle1_af2pred (protein)
chain: MKEEEKALEKANEYIEKAEELAKKALENGEGDEVFSEAGKLLEKAVEEAEKNKENREEILKRVQEVRDLLREAVLKRLKAE
B15: d4r1_design_ppi_77_dldesign_0_cycle0_af2pred (protein)
chain: MKEKEEALKEAKKHLKEAEKLAEEAEKNGKGDELFSKLGKHLQEAAKYAEKNKENQEEINKELQKVAKKARDAILKVQKAR
B16: d3r1_design_ppi_985_dldesign_0_cycle1_af2pred (protein)
chain: EEAEKLLKEIKEKSEKAIKLAEEGKIEEAEKELQEALKIAQELAKKYPEAAPEAAKIVNKAATELEKKKEEQKKKLE
B17: d3r1_design_ppi_728_dldesign_0_cycle0_af2pred (protein)
chain: SLKESVDKKVEKLKEEAKKLAKYDPELAKKAIEYAEKAKKAKTLEEAGKYANKASEYIEEAEKKAKEKKEEEAK
B18: d4r1_design_ppi_33_dldesign_0_cycle0_af2pred (protein)
chain: SEEEEKNAENLKKAAEELEKIAEEGIKKGASVEEIKKKLEEKGKEFAKKYPKNAKSYLELAKIVAKEAEKKLK
B19: d3r1_design_ppi_851_dldesign_0_cycle0_af2pred (protein)
chain: DEVKKLLEEAKKLAEKAEELAKKGGSVEEVEKAAEKAQEAAVKAIKLAAKTEDGEKLTKEAGKYAQKATQAAAEAKEKAKKEA

For this experiment, the target named is VTCN1, Q7Z7D3.
Chain of VTCN1, Q7Z7D3 (Q7Z7D3 whole entry): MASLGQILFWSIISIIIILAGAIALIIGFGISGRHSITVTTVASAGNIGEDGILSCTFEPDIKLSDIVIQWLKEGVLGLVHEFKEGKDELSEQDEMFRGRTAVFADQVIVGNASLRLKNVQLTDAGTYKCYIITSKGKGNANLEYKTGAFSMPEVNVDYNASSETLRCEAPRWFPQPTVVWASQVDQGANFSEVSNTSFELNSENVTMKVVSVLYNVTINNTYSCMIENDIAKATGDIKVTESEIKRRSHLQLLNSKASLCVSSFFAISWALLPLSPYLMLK
B1: the “binding in a display sort” value is “not found (inactive)”.

For B2, the “binding in a display sort” value was “not found (inactive)”.

As for B3, the “binding in a display sort” value is “not found (inactive)”.

For the molecule B4, the “binding in a display sort” value was “not found (inactive)”.

For the molecule B5, the “binding in a display sort” value was “not found (inactive)”.

B6: the “binding in a display sort” value was “not found (inactive)”.

For B7, the “binding in a display sort” value is “not found (inactive)”.

On to B8, for which the “binding in a display sort” value was “not found (inactive)”.

For the molecule B9, the “binding in a display sort” value was “not found (inactive)”.

In the case of B10, the “binding in a display sort” value is “not found (inactive)”.

With B11, the “binding in a display sort” value is “not found (inactive)”.

As for B12, the “binding in a display sort” value was “not found (inactive)”.

Take B13: the “binding in a display sort” value is “not found (inactive)”.

As to B14, the “binding in a display sort” value was “not found (inactive)”.

Take B15: the “binding in a display sort” value is “not found (inactive)”.

Take B16: the “binding in a display sort” value was “not found (inactive)”.

As for B17, the “binding in a display sort” value is “not found (inactive)”.

Regarding B18, the “binding in a display sort” value was “not found (inactive)”.

As for B19, the “binding in a display sort” value is “not found (inactive)”.

The values above are taken from PMC13494018.
